Laboratory results from PubChem BioAssay AID651622 (National Center for Advancing Translational Sciences (NCATS), 2012).
Unmarked numbers belong to inactive results.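 The calls were made as follows: active = inhibition of the USP46/UAF1 deubiquitinase of at least 60% at 114 µM in the gel test; inconclusive = inhibition from 30% up to under 60%; inactive = inhibition below 30%.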

biological target: Ubiquitin carboxyl-terminal hydrolase 46 (Homo sapiens) + WD repeat-containing protein 48 (Homo sapiens) (UniProt P62068+Q8TAF3); test: Inhibitors of USP1/UAF1: SAR in USP46/UAF1 diubiquitin SDS-PAGE gel assay; conditions: USP46/UAF1 K63 diubiquitin cleavage; series mostly up to 114 µM; inhibition: at the top concentration
Excerpt: Deubiquitinating enzymes (DUBs) are a class of enzymes that can cleave isopeptide bond formed between the C-terminal carboxylate of ubiquitin and a lysine side-chain amino group on the target protein. Among them, ubiquitin specific proteases (USPs) constitute the largest DUB family. Human USPs are emerging as promising targets for pharmacological intervention because of their connection to a number of human diseases, including prostate, colon and breast cancer (1, 2), pediatric acute lymphoblastic leukemia (3), and familial cylindromatosis (4). The advantage of inhibiting USPs lies in the potential specificity of therapeutic intervention that can lead to better efficacy and reduce nonspecific side effects. In a collaboration between the University of Delaware and the NIH Chemical Genomics Center, a high-throughput screen assay was developed to screen for USP1/UAF1 inhibitors (5). […]
The inhibition assay contains 100 nM USP46/UAF1, 2 microM K63 linked diubiquitin, and inhibitors at varied concentrations (0.08 microM - 114 microM). […] The intensity of the individual diubiquitin and monoubiquitin band was quantified using Quantity One 4.3.1 (Biorad, Hercules, CA). The percentage of the conversion was determined and used to calculate the reaction rate. […]

Sequence of Ubiquitin carboxyl-terminal hydrolase 46 (Homo sapiens) + WD repeat-containing protein 48 (Homo sapiens) (P62068 whole entry, looked up): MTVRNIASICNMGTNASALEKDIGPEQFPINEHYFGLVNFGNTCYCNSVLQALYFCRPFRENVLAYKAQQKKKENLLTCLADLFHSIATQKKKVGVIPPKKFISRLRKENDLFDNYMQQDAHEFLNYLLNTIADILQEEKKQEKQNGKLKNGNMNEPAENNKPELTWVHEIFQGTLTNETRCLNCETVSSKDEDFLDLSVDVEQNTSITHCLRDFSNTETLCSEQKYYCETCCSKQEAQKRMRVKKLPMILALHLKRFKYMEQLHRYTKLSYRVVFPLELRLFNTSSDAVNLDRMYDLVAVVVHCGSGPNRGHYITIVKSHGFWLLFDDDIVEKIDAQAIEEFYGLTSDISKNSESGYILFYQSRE
Sequence of Ubiquitin carboxyl-terminal hydrolase 46 (Homo sapiens) + WD repeat-containing protein 48 (Homo sapiens) (Q8TAF3 whole entry, looked up): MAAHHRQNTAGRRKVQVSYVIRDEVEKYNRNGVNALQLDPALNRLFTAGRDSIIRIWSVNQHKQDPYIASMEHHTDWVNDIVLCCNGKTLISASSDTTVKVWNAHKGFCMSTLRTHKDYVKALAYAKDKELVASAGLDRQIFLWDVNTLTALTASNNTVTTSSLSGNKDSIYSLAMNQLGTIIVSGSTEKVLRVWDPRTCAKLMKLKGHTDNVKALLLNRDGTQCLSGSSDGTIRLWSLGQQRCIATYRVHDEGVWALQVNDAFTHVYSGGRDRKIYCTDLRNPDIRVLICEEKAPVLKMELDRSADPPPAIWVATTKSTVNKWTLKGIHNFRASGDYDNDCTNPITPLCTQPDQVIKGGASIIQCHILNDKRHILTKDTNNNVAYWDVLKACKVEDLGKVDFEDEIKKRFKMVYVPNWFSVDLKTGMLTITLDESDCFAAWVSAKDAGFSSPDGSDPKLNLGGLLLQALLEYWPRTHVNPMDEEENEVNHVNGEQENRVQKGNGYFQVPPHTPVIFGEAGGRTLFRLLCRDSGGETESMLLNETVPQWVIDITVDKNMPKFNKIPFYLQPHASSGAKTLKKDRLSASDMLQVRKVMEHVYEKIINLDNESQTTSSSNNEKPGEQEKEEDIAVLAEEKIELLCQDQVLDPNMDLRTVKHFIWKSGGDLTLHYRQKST

Row | Compound | inhibition [%]
1 | Cc1cnc(-c2ccccc2C(C)C)nc1NCc1ccc(-n2ccnn2)cc1 | 9
